Data reported in PubChem BioAssay AID504437 (Emory University Molecular Libraries Screening Center, 2011).
Out of some 2,100 compounds screened, about 940 (45%) were called active.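 How the source made its calls: active means mean of three repeat readings of reporter signal inhibition above a set limit (cut at about 70% in these data); inactive means the rest.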 So high a share suggests a set chosen from earlier hits. Only a selection was taken, and actives are over-represented in it overall.

Assay: retest of CHOP induction inhibitors, confirmation, cell-based (AID 504437);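 further: 0% = tunicamycin plus vehicle and 100% = wells lacking tunicamycin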
Conditions: CHO-CHOP promoter luciferase reporter, tunicamycin-induced, luminescence; at 10 µM; stronger effect = higher value

Row | SMILES | inhibition
1 | O=C(CSC1c2ccccc2-c2ccccc21)N/N=C/c1ccccc1 | 70.5% (active)
2 | CCCCCCN=C(CC)c1c(O)n(CCCC)c(=O)[nH]c1=O | 118% (active)
